Among the data in PubChem BioAssay are composite z-score and z-score values, retold here.

Calls of active or inactive are those of the source.

The nature of assay [1]: small molecules captured by biotinylated probe aFSTL3 – biochemical, small-molecule microarray, fluorescence 635/667, stem cell growth factor project, primary screen (AID 1064).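 Note: measures binding of the biotinylated anti-FSTL3 antibody to printed compounds.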 The conditions noted are these: higher = more signal.
Assay [2] in a line: binders from COS7 lysate, DM2A8 probe, primary screen, torsin A project, cell lysate, small-molecule microarray, fluorescence 635/667 (AID 1065). The conditions noted are these: higher = more signal, COS7 lysate expressing mutant human TOR1A.
Assay [3] is described as follows: small molecules captured by biotinylated probe aFGF2 – biochemical, small-molecule microarray, fluorescence 635/667, stem cell growth factor project, primary screen (AID 1067).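 Note: measures binding of biotinylated aFGF2 protein to printed compounds on slides; z-score merges feature fluorescence and signal-to-noise across triplicate slides.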 The note with it: higher = more signal.
Assay [4] in a line: small molecules captured by biotinylated probe aFGF10 – biochemical, small-molecule microarray, fluorescence 635/667, stem cell growth factor project, primary screen (AID 1071).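 Note: score merges 667 nm spot intensity and signal to noise from triplicate slides.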 The conditions noted are these: higher = more signal.
Assay [5] concerns the target Neurogenic locus notch homolog protein 2 (Homo sapiens) (UniProt Q04721). As to the kind of experiment: small molecules binding Notch2 protein – biochemical, small-molecule microarray, 635 nm fluorescence, stem cell growth factors, primary screen (AID 1073). The conditions noted are these: higher = more signal.
Assay [6] concerns the target Pro-neuregulin-1, membrane-bound isoform (Homo sapiens) (UniProt Q02297). As to the kind of experiment: small molecules binding neuregulin-1 protein – biochemical, small-molecule microarray, fluorescence 635/667, psychiatric disease protein project, primary screen (AID 1075).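 Note: score combines 667 nm spot fluorescence with signal to noise.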 The note with it: NRG1 binding, 635 nm fluorescence, higher = more signal.
The test system of assay [7] is Neuregulin-1 EGF-like domain. The assay can be described thus: small molecules binding NRG1 EGF domain – biochemical, small-molecule microarray, 635 nm fluorescence, primary screen (AID 1081).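 Note: binding of the protein to compounds printed on small-molecule microarray slides.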 The conditions noted are these: higher = more signal.
A short description of assay [8]: FRG1 expression reporter modulators in myotubes – cell-based, C2C12 myotubes, firefly/Renilla luciferase, luminescence, FRG1 inhibition for FSHD, primary screen (AID 1084). The conditions noted are these: FRG1 promoter luciferase, higher = more signal, called active from +8 up or from −8 down.
Assay [9] in a line: small molecules captured by biotinylated probe aFST – biochemical, small-molecule microarray, fluorescence 635/667, stem cell growth factor project, primary screen (AID 1086).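 Note: score merges 667 nm fluorescence with signal-to-noise of each printed compound spot.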 The conditions noted are these: higher = more signal.
A short description of assay [10]: binders of probe aHhip on microarray, primary screen, stem cell growth factor project, biochemical, small-molecule microarray, fluorescence 635/667 (AID 1087).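 Note: score merges spot fluorescence at 667nm with spot signal to noise ratio.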 The conditions noted are these: higher = more signal.
The subject of assay [11] is PRMT1 (protein arginine N-methyltransferase 1). As to the kind of experiment: small molecules binding arginine methyltransferase PRMT1 – biochemical, small-molecule microarray, 635 nm fluorescence, primary screen (AID 1088).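 Note: binding of Prmt1 protein to compounds spotted on small-molecule microarray slides.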 The note with it: higher = more signal.
Assay [12] can be described thus: growth effects on S. cerevisiae YJM789 – YJM789 clinical isolate, OD600, 24 h, basal, primary screen (AID 1089).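 Note: growth of clinical yeast isolate S. cerevisiae YJM 789 seeded 1000 cells per well; test concentration not given here.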 The conditions noted are these: higher = more signal, called active from +8 up or from −8 down.
Assay [13] is described as follows: S. pombe growth modifiers, basal conditions – strain 972, OD600, 24 h, no modulator, primary screen (AID 1090).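 Note: basal condition with compound alone and no growth modifier present; test concentration not given here.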 The conditions noted are these: S. pombe 972 growth, higher = more signal, called active from +8 up or from −8 down.
A short description of assay [14]: budding yeast growth modifiers under rapamycin – strain BY4716, OD600, 96 h, primary screen (AID 1091). Note: test concentration not given here. The conditions noted are these: S. cerevisiae BY4716 + rapamycin, higher = more signal, called active from +8 up or from −8 down.
Assay [15] concerns the target Torsin-1A-interacting protein 2 (Homo sapiens) (UniProt Q8NFQ8). As to the kind of experiment: small molecules binding lysate-expressed LULL1 – cell lysate, human LULL1 lysate, 635/667 nm fluorescence, primary screen (AID 1092).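 Note: probe is lysate of COS7 cells overexpressing human LULL1; score merges per-feature 667 nm fluorescence with signal-to-noise.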 The conditions noted are these: small-molecule microarray, hLULL1 lysate binding, 635 nm fluorescence; higher = more signal.
Assay [16] can be described thus: optical density change of DRC41 E. coli – strain DRC41, OD650, 24 h, E. coli filamentation project, primary screen (AID 1093).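 Note: MC1000 strain lacking acrAB efflux and sulA so SOS filamentation is blocked; test concentration not given here.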 The conditions noted are these: E. coli DRC41 growth, higher = more signal, called active from +8 up or from −8 down.
Assay [17] is described as follows: probe aLefty2 binding to arrayed compounds – biochemical, biotinylated probe, 635/667 nm fluorescence, primary screen (AID 1094).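 Note: score merges spot fluorescence near 667 nm with spot signal-to-noise ratio.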 The note with it: small-molecule microarray, higher = more signal.
Assay [18] concerns Noggin (protein binding on small-molecule microarray). As to the kind of experiment: small molecules binding Noggin protein – biochemical, 635/667 nm fluorescence, primary screen (AID 1095).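 Note: score merges 667 nm feature fluorescence with signal to noise over triplicate slides.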 The conditions noted are these: 635 nm fluorescence, higher = more signal.
In assay [19] the target is Neurogenic locus notch homolog protein 3 (Homo sapiens) (UniProt Q9UM47). As to the kind of experiment: small molecules binding NOTCH3 protein – biochemical, 635/667 nm fluorescence, primary screen (AID 1096). The conditions noted are these: small-molecule microarray, 635 nm fluorescence, higher = more signal.
Assay [20] can be described thus: probe aEGFR binding to arrayed compounds – biochemical, biotinylated probe, 635/667 nm fluorescence, primary screen (AID 1097).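 Note: probe is a biotinylated anti-EGFR antibody binding compounds printed on slides; score combines fluorescence near 667 nm and signal to noise of each spot.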 The note with it: small-molecule microarray, higher = more signal.

Sequence of Neurogenic locus notch homolog protein 2 (Homo sapiens) (Q04721 whole entry, looked up, canonical isoform): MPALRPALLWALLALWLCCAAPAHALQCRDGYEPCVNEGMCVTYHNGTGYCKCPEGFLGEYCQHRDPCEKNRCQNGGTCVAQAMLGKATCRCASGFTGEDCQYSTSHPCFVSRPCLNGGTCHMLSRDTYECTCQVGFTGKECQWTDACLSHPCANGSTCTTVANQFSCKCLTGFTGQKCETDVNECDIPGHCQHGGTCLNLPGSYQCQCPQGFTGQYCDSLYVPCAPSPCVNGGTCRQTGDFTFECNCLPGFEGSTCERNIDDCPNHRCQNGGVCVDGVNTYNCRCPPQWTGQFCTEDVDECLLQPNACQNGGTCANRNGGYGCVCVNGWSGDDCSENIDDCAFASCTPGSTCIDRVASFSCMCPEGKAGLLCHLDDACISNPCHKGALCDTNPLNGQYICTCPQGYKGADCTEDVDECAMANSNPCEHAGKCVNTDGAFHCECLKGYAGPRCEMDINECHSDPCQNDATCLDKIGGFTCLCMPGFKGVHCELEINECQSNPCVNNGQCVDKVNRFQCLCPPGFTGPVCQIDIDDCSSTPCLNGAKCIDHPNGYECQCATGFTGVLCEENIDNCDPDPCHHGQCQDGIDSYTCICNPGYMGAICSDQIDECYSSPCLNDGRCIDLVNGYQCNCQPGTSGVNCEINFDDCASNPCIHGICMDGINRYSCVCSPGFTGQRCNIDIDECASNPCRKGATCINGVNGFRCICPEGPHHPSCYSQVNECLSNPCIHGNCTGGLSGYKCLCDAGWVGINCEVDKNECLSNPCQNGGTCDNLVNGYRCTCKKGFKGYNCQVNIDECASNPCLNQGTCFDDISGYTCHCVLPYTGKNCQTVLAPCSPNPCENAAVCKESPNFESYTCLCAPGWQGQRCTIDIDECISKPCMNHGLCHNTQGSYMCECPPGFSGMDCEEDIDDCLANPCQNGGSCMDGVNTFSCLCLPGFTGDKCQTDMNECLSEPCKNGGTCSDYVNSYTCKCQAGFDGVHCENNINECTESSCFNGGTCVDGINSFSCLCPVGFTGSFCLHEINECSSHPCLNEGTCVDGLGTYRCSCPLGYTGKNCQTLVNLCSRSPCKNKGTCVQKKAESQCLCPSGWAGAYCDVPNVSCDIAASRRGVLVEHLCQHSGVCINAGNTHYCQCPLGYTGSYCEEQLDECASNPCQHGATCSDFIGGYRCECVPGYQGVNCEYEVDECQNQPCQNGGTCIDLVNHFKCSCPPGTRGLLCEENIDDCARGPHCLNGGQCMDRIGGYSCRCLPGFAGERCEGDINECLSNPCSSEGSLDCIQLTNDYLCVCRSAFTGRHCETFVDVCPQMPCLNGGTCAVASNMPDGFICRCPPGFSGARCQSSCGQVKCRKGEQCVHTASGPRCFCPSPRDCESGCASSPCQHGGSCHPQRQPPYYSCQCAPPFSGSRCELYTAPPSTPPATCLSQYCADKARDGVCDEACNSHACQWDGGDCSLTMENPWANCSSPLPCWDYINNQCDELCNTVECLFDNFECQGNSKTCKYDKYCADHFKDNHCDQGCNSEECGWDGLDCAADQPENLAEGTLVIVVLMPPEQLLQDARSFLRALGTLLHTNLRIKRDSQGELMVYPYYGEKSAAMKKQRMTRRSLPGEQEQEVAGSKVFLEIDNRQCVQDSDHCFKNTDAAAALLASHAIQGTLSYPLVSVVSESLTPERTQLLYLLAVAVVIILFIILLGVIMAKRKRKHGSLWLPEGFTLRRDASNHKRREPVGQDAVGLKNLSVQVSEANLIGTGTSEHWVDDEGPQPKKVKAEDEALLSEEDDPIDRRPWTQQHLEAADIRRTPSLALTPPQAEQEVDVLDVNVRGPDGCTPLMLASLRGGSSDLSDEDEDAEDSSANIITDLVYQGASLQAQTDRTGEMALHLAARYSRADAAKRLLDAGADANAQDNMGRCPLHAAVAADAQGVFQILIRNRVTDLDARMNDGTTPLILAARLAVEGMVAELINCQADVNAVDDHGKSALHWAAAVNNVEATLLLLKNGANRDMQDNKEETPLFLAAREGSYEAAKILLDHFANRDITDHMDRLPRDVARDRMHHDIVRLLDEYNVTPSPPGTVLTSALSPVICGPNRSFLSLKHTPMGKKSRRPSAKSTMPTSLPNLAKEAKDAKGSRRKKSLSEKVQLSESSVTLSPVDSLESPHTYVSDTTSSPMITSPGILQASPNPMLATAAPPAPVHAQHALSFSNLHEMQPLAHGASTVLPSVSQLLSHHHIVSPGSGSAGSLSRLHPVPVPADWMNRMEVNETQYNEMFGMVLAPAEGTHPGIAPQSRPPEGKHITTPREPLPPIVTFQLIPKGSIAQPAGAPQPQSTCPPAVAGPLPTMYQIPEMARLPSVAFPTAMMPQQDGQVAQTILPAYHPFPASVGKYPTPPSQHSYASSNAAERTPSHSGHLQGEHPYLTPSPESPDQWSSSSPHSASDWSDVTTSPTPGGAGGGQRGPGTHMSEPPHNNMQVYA
Sequence of Torsin-1A-interacting protein 2 (Homo sapiens) (Q8NFQ8 whole entry, looked up): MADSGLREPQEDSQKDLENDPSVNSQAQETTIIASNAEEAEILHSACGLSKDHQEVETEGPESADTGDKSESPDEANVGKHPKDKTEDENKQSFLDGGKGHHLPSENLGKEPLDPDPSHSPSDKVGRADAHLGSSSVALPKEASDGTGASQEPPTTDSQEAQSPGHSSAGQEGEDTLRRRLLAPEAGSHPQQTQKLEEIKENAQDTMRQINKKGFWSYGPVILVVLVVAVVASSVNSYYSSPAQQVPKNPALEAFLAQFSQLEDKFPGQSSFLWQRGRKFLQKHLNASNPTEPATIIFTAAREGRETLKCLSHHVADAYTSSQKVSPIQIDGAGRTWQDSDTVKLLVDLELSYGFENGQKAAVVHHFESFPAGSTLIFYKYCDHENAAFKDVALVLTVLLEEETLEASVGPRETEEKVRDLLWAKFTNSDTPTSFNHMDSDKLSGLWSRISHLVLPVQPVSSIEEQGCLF
Sequence of Pro-neuregulin-1, membrane-bound isoform (Homo sapiens) (Q02297 whole entry, looked up, the tested form may be a part, canonical isoform): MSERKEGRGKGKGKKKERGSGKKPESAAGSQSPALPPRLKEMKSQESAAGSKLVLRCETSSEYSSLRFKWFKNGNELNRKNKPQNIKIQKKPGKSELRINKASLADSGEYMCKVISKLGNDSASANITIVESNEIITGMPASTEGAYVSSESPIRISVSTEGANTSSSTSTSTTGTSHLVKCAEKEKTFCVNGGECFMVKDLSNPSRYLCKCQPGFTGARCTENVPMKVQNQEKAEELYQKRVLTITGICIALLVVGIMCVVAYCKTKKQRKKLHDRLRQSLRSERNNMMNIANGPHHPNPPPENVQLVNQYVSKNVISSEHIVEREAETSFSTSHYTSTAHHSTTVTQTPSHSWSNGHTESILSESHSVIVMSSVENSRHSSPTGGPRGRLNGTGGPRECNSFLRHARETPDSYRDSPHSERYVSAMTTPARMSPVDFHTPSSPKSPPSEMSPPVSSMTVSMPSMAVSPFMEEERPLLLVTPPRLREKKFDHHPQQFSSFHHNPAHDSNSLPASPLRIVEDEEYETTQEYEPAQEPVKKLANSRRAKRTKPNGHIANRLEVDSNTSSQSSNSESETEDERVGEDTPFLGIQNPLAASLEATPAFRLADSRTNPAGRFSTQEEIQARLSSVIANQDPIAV

Turning to `[N-]=[N+]=Nc1ccccc1[C@H]1OC(c2ccc(OCCCO)cc2)=N[C@@]1(Cc1ccccc1)C(N)=O`, the composite z-score in assay [1] amounted to 1.28; in [2], 1.6; in [3], 0.317; in assay [4] it was 0.988; in assay [5], 1.42; in assay [6], 1.14. Moreover, the composite z-score is 1.13 in assay [7]; 1.42 in [9]; 0.0053 in [10]; 1.55 in assay [11]; 2.62 in [15]; 0.789 in [17]. The composite z-score in assay [18] was 0.49; in assay [19], 1.09; in assay [20] it was 0.441. Further, the z-score in assay [8] is -0.191 (inactive); in assay [12], 2.87 (inactive); in [13], -1.11 (inactive); in [14], -0.321 (inactive); in [16], 1.6 (inactive).

Regarding `C=CCN1C(=O)[C@@]2(O[C@@H](CCn3cc(CCO)nn3)[C@H]([Si](C)(C)c3ccc(OC)cc3)[C@H]2C)c2cc(N3C(=O)c4cccc5cccc3c45)ccc21`, the composite z-score in assay [1] was -0.323; in assay [2], 0.749; in [3], -0.0839; in assay [4] it was 0.569; in assay [5] it was 0.705; in [6], 1.11. Further, the composite z-score in assay [7] was 0.813; in assay [9] it was 0.42; in assay [10], 0.142; in [11], 0.949; in [15], 0.875; in assay [17] it was -0.0592. For the same molecule, the values for the composite z-score in [18], in assay [19] and in [20] were 0.412, 1.07 and -0.0332, respectively. Besides, the z-score in [8] was -2.79 (inactive); in assay [12], -0.309 (inactive); in assay [13], 0.593 (inactive); in assay [14], 13.5 (active); in [16], 2.4 (inactive).

As to `NC(=O)N1C(=O)C2C(C1=O)C1C=C(c3ccc(CO)cc3)C2C(C2CC2)N1Cc1cc2c(cc1Br)OCO2` (stereo not given), the composite z-score in [1] was 0.567; in [2], 0.778; in assay [3], -0.105; in assay [4] it was -0.277; in [5], -0.204; in assay [6], 0.976. In addition, the composite z-score in assay [7] was 0.887; in assay [9], 0.0417; in assay [10], -0.0237; in assay [11], 0.364; in [15], 1.86; in assay [17], 0.0834. Moreover, the composite z-score in assay [18] was 0.176; in assay [19], 0.623; in [20], -0.0975. The z-score was -2.01 (inactive) in assay [8]; -0.779 (inactive) in assay [12]; -3.29 (inactive) in assay [13]; -1.32 (inactive) in assay [14]; 1.19 (inactive) in assay [16].

Regarding `C=CCC(OC(C)=O)[C@@H]1[C@@H](N(Cc2cccc3ccccc23)C(=O)Cc2ccc(OC)cc2)c2cc(OCCCO)ccc2N1C(=O)Cc1ccc(OC)cc1` (stereo not given in full), the composite z-score was 0.163 in [1]; 0.045 in assay [2]; -0.0396 in [3]; -0.236 in [4]; -0.111 in assay [5]; -0.0173 in [6]. In addition, the composite z-score in [7] is -0.832; in assay [9] it was -0.0127; in assay [10], -0.113; in [11] it was -0.59; in [15], 0.0872; in assay [17], -0.0691. Further, the composite z-score is -0.318 in [18], -0.89 in assay [19] and -0.166 in assay [20]. The z-score was -0.781 (inactive) in [8]; 0.395 (inactive) in assay [12]; -1.38 (inactive) in assay [13]; -0.275 (inactive) in assay [14]; 2.21 (inactive) in assay [16].

Consider `CC(C)N1C(=O)c2ccccc2[C@@H](C(=O)NCc2ccccc2)[C@@H]1c1ccc(CO)cc1`, for which the composite z-score is -0.0604 in [1]; 0.317 in [2]; -0.0806 in assay [3]; -0.723 in assay [4]; -0.423 in assay [5]; 0.844 in assay [6]. In addition, the composite z-score in assay [7] was 1.15; in assay [9] it was -0.0768; in assay [10], -0.141; in [11] it was -0.238; in [15], 0.979; in assay [17], -0.109. Further, the composite z-score in [18] was -0.608; in assay [19], -0.904; in assay [20], -0.273. In addition, the z-score in assay [8] is -0.331 (inactive); in [12], 0.582 (inactive); in [13], -0.579 (inactive); in assay [14], 1.31 (inactive); in assay [16], 0.846 (inactive).
